Experiment [1] can be described thus: Tanguay_ZF_120hpf_PFIN_legacy: (Legacy) Oregon State University Tanguay Lab 120 Hour Post-fertilization zebrafish Assay for Pectoral Fin Malformation (AID 2283648).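 Note: each larva judged yes or no for fin defect by brightfield with dead larvae skipped.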 The gist of the method:
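Dechorionated Tropical 5D wild-type zebrafish embryos, one per well, statically exposed from 6 to 120 hpf at 28C with 0.64% DMSO final. Pectoral fin malformation scored present/absent by brightfield at 120 hpf; not scored in dead embryos.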

A short description of experiment [2]: Tanguay_ZF_120hpf_PIG_legacy: (Legacy) Oregon State University Tanguay Lab 120 Hour Post-fertilization zebrafish Assay for Pigmentation Malformation (AID 2283650). In short, it runs like this: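 Dechorionated Tropical 5D wild-type embryos, one per well from 6 hpf, statically exposed at 28C in the dark until 120 hpf, 0.64% DMSO final. Pigmentation scored present/absent by brightfield microscopy; dead embryos not scored; fitted versus DMSO.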

Experiment [3] is described as follows: Tanguay_ZF_120hpf_CIRC_legacy: (Legacy) Oregon State University Tanguay Lab 120 Hour Post-fertilization zebrafish Assay for Circulatory Malformation (AID 2283651). In short, it runs like this:
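Tropical 5D wild-type embryos, dechorionated with pronase at 4 hpf, were placed singly in wells at 6 hpf and exposed statically at 28C to 120 hpf (0.64% DMSO final). Circulatory malformation was scored present/absent by brightfield microscopy.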

A short description of experiment [4]: Tanguay_ZF_120hpf_SWIM_legacy: (Legacy) Oregon State University Tanguay Lab 120 Hour Post-fertilization zebrafish Assay for Swim Bladder Malformation (AID 2283654).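 Note: swim bladder malformation in each larva scored yes or no under brightfield.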 The gist of the method:
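Dechorionated wild-type Tropical 5D zebrafish embryos, one per well from 6 hpf, were statically exposed at 28C until 120 hpf in 0.64% DMSO. Swim bladder malformation scored as present/absent by brightfield microscopy; not scored in dead larvae.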

Experiment [5] is described as follows: Tanguay_ZF_120hpf_TRUN_legacy: (Legacy) Oregon State University Tanguay Lab 120 Hour Post-fertilization zebrafish Assay for Truncated Body (AID 2283655). The gist of the method: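 Truncated body is recorded as a binary endpoint at 120 hpf by brightfield imaging of wild-type 5D larvae. Exposure runs statically from 6 hpf at 28C with 0.64% DMSO; embryos dying earlier are not scored.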

Experiment [6] is described as follows: Tanguay_ZF_120hpf_NC_legacy: (Legacy) Oregon State University Tanguay Lab 120 Hour Post-fertilization zebrafish Assay for Notochord and Tail Malformation (AID 2283656). The gist of the method: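 Dechorionated 5D zebrafish, 1/well from 6 hpf; static exposure to 120 hpf, 28C, sealed, dark; final DMSO 0.64% v/v. NC scored binary (present/absent); dead embryos not scored. Fit vs DMSO baseline, gain direction.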

A short description of experiment [7]: Tanguay_ZF_120hpf_CFIN_legacy: (Legacy) Oregon State University Tanguay Lab 120 Hour Post-fertilization zebrafish Assay for Caudal Fin Malformation (AID 2283649). The gist of the method: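 Binary presence or absence of caudal fin malformation at 120 hpf, read by brightfield microscopy, with DMSO as baseline. Larvae came from 5D wild-type embryos exposed statically from 6 hpf at 28C after pronase dechorionation.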

Read-out in experiment [8]: kallikrein-3 (KLK3), KLK3 (gene 354)
Description: LTEA_HepaRG_KLK3: Life Technologies and Expression Analysis (LTEA) Assay for kallikrein-3 (KLK3) using HepaRG (AID 2283652; active = hit-call score of the fitted dose curve at least 0.9, where 1 is the maximum; inactive = score below 0.9). The settings on record: mRNA level, 48 h; actives raise or lower the signal. In short, it runs like this:
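Differentiated human HepaRG cells in serum-free induction medium exposed 48 h in duplicate, eight-point half-log series from 100 uM in 0.5% DMSO. KLK3 mRNA by qRT-PCR, normalised to ACTB, GAPDH, POLR2A; bidirectional fit versus DMSO.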

Read-out in experiment [9]: solute carrier (SLC22A6), SLC22A6 (gene 9356)
Description: LTEA_HepaRG_SLC22A6: Life Technologies and Expression Analysis (LTEA) Assay for solute carrier (SLC22A6) using HepaRG (AID 2283653; active = hit-call score of the fitted dose curve at least 0.9, where 1 is the maximum; inactive = score below 0.9). To be noted: mRNA level, 48 h; actives raise or lower the signal. The gist of the method:
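Read-out is SLC22A6 transcript level by qRT-PCR, normalised to three housekeeping genes and fitted for gain or loss relative to 0.5% DMSO vehicle. Human HepaRG cells received chemicals at up to 100 uM for 48 h.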

Read-out in experiment [10]: solute carrier (SLC10A1), SLC10A1 (gene 6554)
Description: LTEA_HepaRG_SLC10A1: Life Technologies and Expression Analysis (LTEA) Assay for solute carrier (SLC10A1) using HepaRG (AID 2283657; active = hit-call score of the fitted dose curve at least 0.9, where 1 is the maximum; inactive = score below 0.9). The settings on record: mRNA level, 48 h; actives raise or lower the signal. The gist of the method: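 HepaRG cells (single lot) exposed 48 h in serum-free induction medium, 8-point half-log series from 100 uM top in 0.5% DMSO, duplicate. SLC10A1 mRNA by qRT-PCR normalised to ACTB, GAPDH, POLR2A; bidirectional fit versus DMSO.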

Inconclusive results are not listed. Calls of active or inactive are those of the source. Rule for the calls, unless noted: active = hit-call score of the fitted dose curve at least 0.9, where 1 is the maximum; inconclusive = response in the unintended direction; inactive = score below 0.9.

As a reminder, the AC50 is the midpoint of the concentration-response curve, whichever way the signal moves.

As for `NC(=O)N1C(=O)C(C(=O)c2cc(Cl)cs2)c2cc(F)c(Cl)cc21` (centres undefined), the call in [1], in [2], in experiment [3], in experiment [4], in experiment [5] and in [6] was inactive.

On to `CCc1nn(C2CCCCC2)c2cc(C3(C#N)CCC(C(=O)O)CC3)ccc12` (centres undefined), for which the AC50 in experiment [1] was 0.563 µM (active); in experiment [7] it was 0.15 µM (active); in experiment [4], 0.419 µM (active); in experiment [5], 0.171 µM (active). Further, the call in experiment [2], in experiment [3] and in experiment [6] was inactive.

As for `OCCC(F)(F)C(F)(F)C(F)(F)C(F)(F)C(F)(F)C(F)(F)C(F)(F)C(F)(F)F`, the molecule was classed as inactive in experiment [1], in experiment [7], in experiment [2], in [3], in [4] and in experiment [5]. For the same molecule, the outcome in [6] was inactive.

With `O=C(OCCOCCOC(=O)c1ccccc1)c1ccccc1`, the outcome in [1], in experiment [7], in [2], in experiment [3], in experiment [8] and in experiment [9] was inactive. Besides, the result in [4], in [5] and in [10] was inactive.

Turning to `CC(C)(C)CC(C)(C)c1ccc(O)c(-n2nc3ccccc3n2)c1`, the result in experiment [1], in [2], in [3], in experiment [4] and in [5] was inactive.

On to `CCCCCCCCCCCCCCCS(=O)(=O)Oc1ccccc1`, for which the outcome in experiment [1], in experiment [2], in [3], in experiment [4] and in experiment [5] was inactive.

`CC[C@H](C)[C@@H](C(=O)O)n1sc2ccccc2c1=O`: the outcome in experiment [1], in [7], in [2], in experiment [3], in experiment [5] and in [6] was inactive.

With `CCCCC(CC)COC(=O)CCCCC(=O)OCC(CC)CCCC` (centres undefined), the result in experiment [1], in [2], in experiment [3], in [4], in experiment [5] and in [6] was inactive.

As to `CCCCCCCCCCCCN1CCCC1=O`, the molecule was classed as inactive in [1], in [2], in experiment [3], in experiment [4] and in [6]. Besides, the AC50 in [5] was 34.7 µM (active).

As for `O=[N+]([O-])c1ccc(O)cc1`, the molecule was called inactive in experiment [1], in experiment [7], in experiment [2], in experiment [3], in [4] and in experiment [5]. For the same molecule, the molecule was called inactive in [6].

In the case of `CC(C)(C)c1ccc(O)c(C(C)(C)C)c1`, the molecule was called inactive in experiment [1], in experiment [2], in experiment [3], in experiment [4], in experiment [5] and in experiment [6].

As to `CN1CCN(c2ccccc2/C=C2\SCCN(c3ccc(Cl)c(Cl)c3)C2=O)CC1`, the call in experiment [1], in experiment [7], in experiment [2], in experiment [3], in [4] and in experiment [5] was inactive. Moreover, the outcome in [6] was inactive.

On to `N#C[C@@H]1CC(F)(F)CN1C(=O)CNC1CC2CCC(C1)N2c1ncccn1` (some centres undefined), for which the result in experiment [1], in experiment [7], in [2], in [3] and in [5] was inactive.

On to `CCOC(=O)CC(O)(CC(=O)OCC)C(=O)OCC`, for which the call in [1], in experiment [2], in experiment [3], in [4], in experiment [5] and in experiment [6] was inactive.

For `CC(O)CO` (centres undefined), the call in [1], in experiment [2], in experiment [3], in experiment [9], in [5] and in [6] was inactive. In [10], the outcome was inactive.

On to `CC(C)(C)c1cc(C(C)(C)C)c(O)c(C(C)(C)C)c1`, for which the molecule was called inactive in [1], in experiment [2], in experiment [3], in experiment [9], in experiment [4] and in experiment [5]. For the same molecule, the call in [6] and in experiment [10] was inactive.

Consider `Oc1cc2ccccc2c2ccccc12`, for which the AC50 in [1] is 12.1 µM (active); in experiment [2], 12.9 µM (active); in experiment [3], 10.2 µM (active); in experiment [4] it was 10.3 µM (active); in experiment [5], 38.3 µM (active). For the same molecule, the outcome in experiment [6] was inactive.

For the molecule `COC(=O)CCCCC(=O)OC`, the molecule was classed as inactive in [1], in experiment [2], in experiment [3], in experiment [4], in experiment [5] and in experiment [6].

Turning to `CN(C)C=O`, the result in experiment [1], in experiment [2], in [3], in experiment [4] and in experiment [5] was inactive.

As to `CC(=O)NC1(c2cccc(F)c2)CCN(CC[C@@]2(c3ccc(Cl)c(Cl)c3)CN(c3ccccc3)C(=O)CO2)CC1`, the molecule was called inactive in experiment [1], in experiment [2], in experiment [3], in experiment [4], in [5] and in experiment [6].

For `Cc1cc(CCN2CCN(c3nsc4ccccc34)CC2)cc2c1NC(=O)CC2(C)C`, the AC50 in [1] was 5.62 µM (active); in [2], 6.31 µM (active); in [3] it was 5.83 µM (active); in [4] it was 3.82 µM (active); in [5], 3.08 µM (active); in experiment [6], 4.88 µM (active).

`CCCCCCCCC(=O)O`: the outcome in experiment [1], in experiment [7], in experiment [2], in [3], in experiment [4] and in experiment [5] was inactive. Further, the outcome in [6] was inactive.

In the case of `c1ccc2c(c1)ccc1ccccc12`, the result in experiment [1], in experiment [2], in [3], in [4], in experiment [5] and in [6] was inactive.

For the molecule `C[C@@H]1C[C@H]2[C@@H]3CCC4=CC(=O)C=C[C@]4(C)[C@@]3(F)[C@@H](O)C[C@]2(C)[C@@]1(O)C(=O)COP(=O)(O)O`, the outcome in experiment [1], in experiment [2], in [3], in experiment [4], in [5] and in experiment [6] was inactive.

With `OC1CCC(C2CCCCC2)CC1` (centres undefined), the result in experiment [1], in experiment [2], in [3], in experiment [4] and in [5] was inactive.

On to `O=c1c(-c2ccc(O)cc2)coc2cc(O)ccc12`, for which the call in experiment [1], in experiment [2], in experiment [3], in experiment [4], in experiment [5] and in experiment [6] was inactive.

`O=C(O)c1ccccc1C(c1ccc(O)cc1)c1ccc(O)cc1`: the molecule was classed as inactive in experiment [1], in experiment [7], in experiment [2], in [3], in experiment [4] and in experiment [5]. Further, the result in [6] was inactive.

The record behind these values is PubChem BioAssay (EPA / NIEHS).
